From PubChem BioAssay (NCATS)
Results filed as inconclusive are left out. The source made the active and inactive calls. Calls follow the shape of the dose curve; as a rule, active = well fitted cell-killing curve with a large enough effect; inconclusive = small, poorly fitted or top-dose-only effect, or effect the other way; inactive = flat fitted curve, though single readings scatter.

How the values were obtained:
Test in all cases: Primary qHTS to identify gynecologic anti-cancer compounds using libraries of approved drugs and bioactive compounds (AID 1345084); also: nearly all actives have a fitted effect of over 55% in size
Conditions in all cases: Gynecologic cancer cell panel viability, ATPlite luminescence, 48 h; series mostly up to 57.5 µM
SKOV3 = test system: SKOV3
Summary of the method: (§1)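 ATP-based viability (ATPlite), 1,000 cells/well, 16 h pre-incubation, 48 h compound at 37 C, 5% CO2, 15 min RT before read.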

Tov-21-G = test system: Tov-21-G
Summary of the method: as §1

Tov112D = test system: Tov112D
Summary of the method: as §1
% is scaled to controls: 0 for no effect and ±100 for the full control effect.

Cc1cc(CNC(=O)c2cc(C(=O)NCc3ccc(F)c(C)c3)ncn2)ccc1F
inactive: Potency (SKOV3) | Potency (Tov-21-G) | Potency (Tov112D)

C/C=C(\C)C(=O)OC1C2(O)CC3=C4CC(=O)OC(c5ccoc5)C4(C)CCC3C(C)(C2=O)C(C(OC(C)=O)C(=O)OC)C1(C)C (stereo not drawn)
inactive: Potency (SKOV3) | Potency (Tov-21-G) | Potency (Tov112D)

C/C=C1/CC2C(=O)Nc3cc(O)c(OC)cc3C(=O)N2C1 (stereo not drawn)
inactive: Potency (SKOV3) | Potency (Tov-21-G) | Potency (Tov112D)

C=C1C[C@@]2(O)O[C@@]3(C[C@H]2C(C)C)[C@@H](C)CC[C@@H]13
inactive: Potency (SKOV3) | Potency (Tov-21-G) | Potency (Tov112D)

CC1(C)CCC2(C(=O)O)C(O)CC3(C)C(=CCC4C5(C)CCC(OC6OC(CO)C(O)C(O)C6OC6OC(CO)C(O)C(O)C6OC6OCC(O)(CO)C6O)C(C)(C)C5CCC43C)C2C1 (stereo not drawn)
inactive: activity change, negative = cytotoxicity (SKOV3) 9.15% [at 11.6 µM] | activity change, negative = cytotoxicity (Tov-21-G) -4.95% [at 11.6 µM] | activity change, negative = cytotoxicity (Tov112D) 1.07% [at 11.6 µM]

C[C@@H]1[C@H](O)[C@@H]2OC(=O)C3=C2[C@H](CCC3)[C@@]12C[C@@H](c1ccoc1)OC2=O
inactive: Potency (SKOV3) | Potency (Tov-21-G) | Potency (Tov112D)

CC(C)C1CCC(CO)=CC1/C=C(\CO)C(=O)OCC1(O)CCC(C(C)C)C2C=C(C(=O)O)COC(=O)C21 (stereo not drawn)
inactive: Potency (SKOV3) | Potency (Tov-21-G) | Potency (Tov112D)

CC(NC(=O)CC(=O)O)C(=O)Nc1ccccc1C(N)=O (stereo not drawn)
inactive: Potency (SKOV3) | Potency (Tov-21-G) | Potency (Tov112D)

Cc1ncc([N+](=O)[O-])n1C[C@H](O)CN1CCOCC1
inactive: Potency (SKOV3) | Potency (Tov-21-G) | Potency (Tov112D)

COc1ccc2[nH]c(S(=O)Cc3ncc(C)c(OC)c3C)nc2c1 (stereo not drawn)
inactive: Potency (SKOV3) | Potency (Tov-21-G) | Potency (Tov112D)

NC1=NC2(c3cc(NC(=O)c4ccc(F)cn4)ccc3F)COCC2CS1 (stereo not drawn)
inactive: Potency (SKOV3) | Potency (Tov-21-G) | Potency (Tov112D)

O=C(O)c1ccnc2cc(C(OCC3CCC(F)(F)CC3)c3ccccc3Cl)[nH]c12 (stereo not drawn)
inactive: Potency (SKOV3) | Potency (Tov-21-G) | Potency (Tov112D)

OC[C@H]1O[C@@H](O[C@H]2[C@H](O)[C@@H](CO)O[C@@H](OCc3ccccc3)[C@@H]2O[C@@H]2OC[C@](O)(CO)[C@H]2O)[C@H](O)[C@@H](O)[C@@H]1O
inactive: Potency (SKOV3) | Potency (Tov-21-G) | Potency (Tov112D)

CC1=C(CCC(C)O[C@@H]2O[C@H](CO)[C@@H](O)[C@H](O)[C@H]2O)C(C)(C)CC(O)C1 (stereo partly drawn)
inactive: Potency (SKOV3) | Potency (Tov-21-G) | Potency (Tov112D)

C=C1C[C@]23C[C@@]1(O)CC[C@H]2[C@@]12C=C[C@H](O)[C@@](C)(C(=O)O1)[C@H]2[C@@H]3C(=O)O
inactive: Potency (SKOV3) | Potency (Tov-21-G) | Potency (Tov112D)

C=C1CCc2occ(C)c2[C@H]2[C@H]1[C@@]13O[C@@]1(C[C@@H](C)[C@H]3OC(C)=O)[C@H]1O[C@@]21C
inactive: Potency (SKOV3) | Potency (Tov-21-G) | Potency (Tov112D)

C=C1C2CCC3CC2(CC(O)C2(O)C1CC(OC1OC(CO)C(O)C(O)C1O)C2(C)C)CC3(C)O (stereo not drawn)
inactive: Potency (SKOV3) | Potency (Tov-21-G) | Potency (Tov112D)

C=C1CCC2C(C)(C)CCC[C@]2(C)[C@H]1CC/C(C)=C/C(=O)O (stereo partly drawn)
inactive: Potency (SKOV3) | Potency (Tov-21-G) | Potency (Tov112D)

CC1CCC2(C)CCC3(C)C(=CCC4C5(C)CCC(O)C(C)(C(=O)O)C5CCC43C)C2C1C (stereo not drawn)
inactive: Potency (SKOV3) | Potency (Tov-21-G) | Potency (Tov112D)

C[C@@H]1O[C@@H](O[C@@H]2[C@@H](O)[C@H](O[C@@H]3[C@@H](O)[C@@H](O)[C@H](O[C@H]4[C@H](OC(=O)[C@]56CCC(C)(C)C[C@H]5C5=CCC7[C@@]8(C)C[C@H](O)[C@H](O[C@@H]9O[C@H](C(=O)O)[C@@H](O)[C@H](O)[C@H]9O)[C@@](C)(CO)C8[C@H](O)C[C@@]7(C)[C@]5(C)C[C@H]6O)O[C@@H](CO)[C@@H]4O)O[C@H]3C)OC[C@H]2O)[C@H](O)[C@H](O)[C@H]1O (stereo partly drawn)
inactive: activity change, negative = cytotoxicity (SKOV3) -4.92% [at 6.55 µM] | activity change, negative = cytotoxicity (Tov-21-G) 2.22% [at 6.55 µM] | activity change, negative = cytotoxicity (Tov112D) 5.57% [at 6.55 µM]

CC(=O)O[C@@H]1[C@H](O[C@@H]2OC[C@](O)(CO)[C@H]2O)[C@@H](O[C@@H]2O[C@@H](C)[C@H](O)[C@@H](O[C@@H]3O[C@H](CO)[C@@H](O)[C@H](O)[C@H]3O)[C@H]2O)[C@H](OC(=O)[C@]23CCC(C)(C)C[C@H]2C2=CCC4[C@@]5(C)C[C@H](O)[C@H](O[C@@H]6O[C@H](C(=O)O)[C@@H](O)[C@H](O)[C@H]6O)[C@@](C)(C(=O)O)C5CC[C@@]4(C)[C@]2(C)CC3)O[C@@H]1C (stereo partly drawn)
inactive: activity change, negative = cytotoxicity (SKOV3) 27% [at 6.55 µM] | activity change, negative = cytotoxicity (Tov-21-G) 0.936% [at 6.55 µM] | activity change, negative = cytotoxicity (Tov112D) -2.6% [at 6.55 µM]
